# In the supplement of paper PMC4723716:
# ± gives the uncertainty stated by the source. Whole data set: some 9,900 compounds, median “viability index relative to DMSO control” near 1, cut for the lowest 2% near 0.85. Many of the other results were omitted from the sample, so the lowest values are more common in it than they were.
# Test system: Plasmodium falciparum NF54 stage V gametocytes
# Test: viability index relative to DMSO control (fraction); higher = less gametocyte killing
# Details: 2.5 µM, incubation time: 72 h
# In short: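 P. falciparum NF54 stage V gametocytes in serum-free screening medium (0.75% gametocytemia, 1.25% hematocrit, 10 µl) were incubated with compound at 2.5 µM in 1,536-well plates for 72 hr at 37°C under low oxygen. Then 3 µl of 2.5 µM MitoTracker Red CMXRos plus 0.13% saponin was added for one to two hours. One field per well was imaged, 20–70 µm2 red particles were counted, and the viability index was the count divided by the plate mean of DMSO wells.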
# [1] = library set: Broad Institute DOS
# [2] = library set: Broad Institute Blood Stage
SMILES,viability index [1],viability index [2]
O=C(Cc1ccncc1)N1CC[C@@H]2[C@H]1c1cc(-c3ccccc3F)ccc1N[C@@H]2CO,1.03 ± 0.046,–
C[C@H](CO)N1C[C@H](C)[C@H](CN(C)Cc2cccc(C(F)(F)F)c2)OCc2ccccc2-c2c(n(C)c3ccccc23)C1=O,0.972 ± 0.029,–
COc1ccc2c3c([C@@H](CO)NC[C@]33CN(Cc4ccc(cc4)-c4ccccn4)C3)n(C)c2c1,0.997 ± 0.019,–
O=C(Cc1cccnc1)N1CC(=O)N2[C@H](C1)[C@@H](c1ccc(/C=C/c3ccccc3)cc1)[C@@H]2CO,1 ± 0.029,–
C/C=C/c1ccc([C@@H]2[C@@H](CO)N3C(=O)CN(S(=O)(=O)c4ccccc4)C[C@H]23)cc1,1.11 ± 0.026,–
C[C@H]1CN([C@@H](C)CO)C(=O)c2ccccc2-c2ccccc2CO[C@H]1CN(C)Cc1ccccc1C(F)(F)F,0.726 ± 0.14,–
O=C(c1ccccc1)N1CC(=O)N2[C@H](CO)[C@@H](c3ccc(-c4ccccc4)cc3)[C@H]2C1,1.018 ± 0.0095,–
C[C@@H]1CN([C@H](C)CO)C(=O)c2cccc(NC(=O)Nc3ccc(F)cc3)c2O[C@H]1CN(C)S(=O)(=O)c1ccc(Cl)cc1,0.92 ± 0.22,–
CC(C)[C@H]1C(=O)N[C@H](c2cccc(Cl)c2)C/C=C/C[C@H](C)Oc2ccccc2C(=O)N1C.CC(C)[C@H]1C(=O)N[C@H](c2cccc(Cl)c2)C/C=C\C[C@H](C)Oc2ccccc2C(=O)N1C,0.9865 ± 0.0032,–
C[C@H](CO)N1C[C@H](C)[C@@H](CN(C)S(=O)(=O)c2ccc(Cl)cc2)OCCCC[C@H](C)Oc2ccc(NC(=O)Nc3ccc(C(F)(F)F)cc3)cc2C1=O,1.1 ± 0.11,–
COc1ccc(S(=O)(=O)Nc2cccc3c2O[C@@H](CN(C)CC2CCCCC2)[C@H](C)CN([C@H](C)CO)C3=O)cc1,0.958 ± 0.094,–
COc1cccc(S(=O)(=O)N(C)C[C@H]2OCc3ccccc3-c3c(n(C)c4ccccc34)C(=O)N([C@H](C)CO)C[C@@H]2C)c1,0.975 ± 0.027,–
Cc1ccccc1S(=O)(=O)N1C[C@@H]2N[C@H](C1)[C@H]2c1ccc(/C=C/c2ccccc2)cc1,1 ± 0.048,–
CCCC#Cc1ccc2c(c1)O[C@H](CN(C)Cc1ccccn1)[C@@H](C)CN([C@@H](C)CO)S2(=O)=O,1.02 ± 0.084,–
CN1C[C@@H](O)COC[C@H]2O[C@H](CC(=O)NC3CCCC3)CC[C@@H]21,1.05 ± 0.064,–
O=C(c1cccnc1)N1CC(=O)N2[C@H](CO)[C@H](c3ccc(-c4ccccc4F)cc3)[C@H]2C1,1.04 ± 0.041,–
CC(C)C#Cc1ccc([C@@H]2[C@@H](CO)N3C(=O)CN(C(=O)Cc4ccccc4)C[C@@H]23)cc1,1.07 ± 0.047,–
N#C[C@@H]1[C@@H](c2ccccc2-c2ccccc2)[C@H](CO)N1C(=O)Cc1ccncc1,1.1 ± 0.2,–
COc1ccc(C(=O)Nc2ccc3c(c2)C(=O)N(C)[C@@H]2CC[C@@H](CC(=O)NCC4CC4)O[C@H]2CO3)cc1,0.932 ± 0.15,–
CCCNC(=O)N1CC(=O)N2[C@H](CO)[C@@H](c3ccc(C#Cc4cccc(OC)c4)cc3)[C@H]2C1,0.936 ± 0.075,–
C[C@@H]1CN([C@@H](C)CO)C(=O)c2cccc(NC(=O)NC3CCCCC3)c2O[C@@H]1CN(C)Cc1ccc(C(F)(F)F)cc1,0.813 ± 0.08,–
OC[C@@H]1Nc2ccc(C3=CCCCC3)cc2[C@@H]2[C@H]1CCN2Cc1nccs1,1.06 ± 0.059,–
C/C=C/c1ccc([C@H]2[C@@H]3CN(C(=O)Nc4ccccc4F)C[C@H]2N3)cc1,1.06 ± 0.034,–
COc1ccc(S(=O)(=O)Nc2ccc3c(c2)CC(=O)N([C@@H](C)CO)C[C@@H](C)[C@@H](CN(C)Cc2ccc(C(=O)Nc4ccccc4N)cc2)O3)cc1,0.844 ± 0.012,–
C[C@@H]1CN([C@@H](C)CO)C(=O)c2c(c3ccccc3n2C)-c2ccccc2CO[C@H]1CN(C)Cc1cccc(C(F)(F)F)c1,0.932 ± 0.15,–
CO[C@@H]1CN(C)C(=O)c2cc(NC(=O)Nc3cc(F)ccc3F)ccc2OC[C@@H](C)NC[C@H]1C,1.105 ± 0.0072,–
CN(C)C(=O)c1cccc(-c2ccc([C@@H]3[C@H]4CN(C(=O)C5CCC5)CC(=O)N4[C@H]3CO)cc2)c1,0.9976 ± 0.0084,–

SMILES,viability index [1],viability index [2]
COc1cccc(-c2cccc(-c3nc(C(=O)NCc4ccc(Oc5ccccc5)cc4)cc4c3[C@@H](CCO)N(S(=O)C(C)(C)C)C4)c2)c1 (some centres not stated),–,0.799 ± 0.032
C[C@@H]1CN([C@H](C)CO)C(=O)c2cccc(NS(C)(=O)=O)c2O[C@@H]1CN(C)Cc1ccc(-c2ccccc2)cc1,1.02 ± 0.028,–
COc1ccc2c3c([nH]c2c1)[C@@H](CO)N(C[C@]31CCN(CC1)C(C)=O)C(C)=O,0.9689 ± 0.0023,–
COc1cccc(C#Cc2ccc([C@H]3[C@H]4CN(C(=O)Cc5cccnc5)CC(=O)N4[C@H]3CO)cc2)c1,1.057 ± 0.0037,–
C[C@H]1CN([C@@H](C)CO)C(=O)c2cccc(NC(=O)c3cnccn3)c2O[C@H]1CN(C)C(=O)NC1CCCCC1,1.01 ± 0.033,–
O=C(C[C@H]1CC[C@@H]2[C@H](COC[C@H](O)CN2Cc2ccc3c(c2)OCO3)O1)N1CCCCC1,1.01 ± 0.072,–
Cc1ccc(S(=O)(=O)Nc2ccc3c(c2)CC(=O)N([C@H](C)CO)C[C@@H](C)[C@@H](CN(C)S(=O)(=O)c2ccccc2)O3)cc1,0.949 ± 0.021,–
C[C@@H]1CCCCO[C@@H](CN(C)C(=O)Nc2cccc3ccccc23)[C@H](C)CN([C@@H](C)CO)C(=O)c2cc(NC(=O)CCC(F)(F)F)ccc2O1,1 ± 0.061,–
O=C(c1cccc(F)c1)N1CC2(C1)[C@H](c1ccccc1)[C@@H](CO)N2Cc1ccccn1,1.13 ± 0.11,–
O=C(C[C@H]1CC[C@@H]2[C@H](COC[C@@H](O)CN2CCc2ccccc2)O1)NCCCN1CCOCC1,1.07 ± 0.054,–
COCc1cn(CC[C@@H]2CC[C@H](NC(=O)Nc3c(C)noc3C)[C@H](CO)O2)nn1,0.951 ± 0.12,–
COc1ccc(C#Cc2ccc([C@@H]3[C@@H](CO)N4CCCCN(C(=O)Nc5cccc(F)c5)C[C@H]34)cc2)cc1,–,0.654 ± 0.049
C[C@@H]1CN([C@@H](C)CO)S(=O)(=O)c2ccc(C#Cc3cccc(F)c3)cc2O[C@H]1CN(C)S(=O)(=O)c1cn(C)cn1,0.9366 ± 0.0027,–
C[C@@H]1CN([C@@H](C)CO)C(=O)c2cc(NC(=O)Cn3cnnn3)ccc2O[C@H]1CN(C)Cc1ccc(C(=O)Nc2ccccc2N)cc1,1.002 ± 0.0028,–
C[C@H](CO)N1C[C@H](C)[C@@H](CN(C)C(=O)c2ccccc2)Oc2ncc(C#Cc3ccccc3)cc2C1=O,0.963 ± 0.029,–
O=C(c1cccc(F)c1)N1CC(=O)N2[C@H](C1)[C@@H](c1ccc(-c3cccnc3)cc1)[C@@H]2CO,–,0.817 ± 0.042
C[C@H]1CN([C@@H](C)CO)C(=O)c2cc(NC(=O)Nc3cccc4ccccc34)ccc2O[C@@H]1CN(C)S(=O)(=O)c1cccs1,1.06 ± 0.026,–
CCCC#Cc1cnc2c(c1)C(=O)N([C@@H](C)CO)C[C@@H](C)[C@H](CN(C)C(=O)Nc1cc(F)ccc1F)O2,1.05 ± 0.041,–
COCC(=O)N1CC[C@@]2(CC1)CN([C@@H](CO)c1[nH]c3cc(OC)ccc3c21)S(C)(=O)=O,1.09 ± 0.06,–
COc1cccc(S(=O)(=O)N2CCCCN3[C@@H](CO)[C@@H](c4ccc(C#CCC(C)C)cc4)[C@@H]3C2)c1,0.393 ± 0.021,–
Cc1noc(C)c1S(=O)(=O)Nc1ccc2c(c1)C(=O)N([C@H](C)CO)C[C@@H](C)[C@H](CN(C)Cc1ccc(C(=O)O)cc1)OCCCC[C@@H](C)O2,1.07 ± 0.12,–
O=C(C1CCOCC1)N1CC(=O)N2[C@@H](CO)[C@H](c3ccc(C#CCc4ccccc4)cc3)[C@@H]2C1,1.084 ± 0.0042,–
Cc1ccccc1-c1ccc([C@@H]2[C@@H]3CN(S(=O)(=O)Cc4ccccc4)C[C@H]2N3)cc1,0.854 ± 0.034,–
O=C(C[C@H]1CC[C@@H](NC(=O)Nc2ccc(C(F)(F)F)cc2)[C@H](CO)O1)NCc1cccc(F)c1,0.953 ± 0.14,–
N#C[C@@H]1[C@@H](c2ccc(C#CC3(O)CCCC3)cc2)[C@@H](CO)N1C(=O)C1CCCCC1,1.11 ± 0.019,–
COc1ccccc1NC(=O)N1C[C@@H]2N[C@H](C1)[C@@H]2c1ccc(/C=C/c2ccccc2)cc1,0.571 ± 0.027,–
O=C(Cc1ccccc1)N1CC(=O)N2[C@H](CO)[C@H](c3ccc(C#CCc4ccccc4)cc3)[C@H]2C1,–,0.699 ± 0.1

SMILES,viability index [1],viability index [2]
CN1C(=O)c2cc(NC(=O)c3cnccn3)ccc2OC[C@@H]2O[C@H](CC(=O)N[C@@H]3CCN(Cc4ccccc4)C3)CC[C@H]21,1.05 ± 0.031,–
C[C@H]1CN([C@@H](C)CO)C(=O)c2ccccc2-c2ccccc2CO[C@H]1CN(C)Cc1cccc2c1OCCCO2,0.825 ± 0.16,–
COc1cccc(S(=O)(=O)N2CCCCN3[C@H](C2)[C@H](c2ccc(C#CCC(C)C)cc2)[C@@H]3CO)c1,0.9833 ± 0.0041,–
C[C@@H]1COCn2nncc2CC[C@H](Cc2cccc(Cl)c2)C(=O)N1,1.09 ± 0.051,–
O=C(c1ccccc1)N1CC(=O)N2[C@H](C1)[C@@H](c1ccc(-c3ccccc3)cc1)[C@@H]2CO,0.829 ± 0.051,–
O=C(Nc1ccccc1F)N1CCCCN2[C@@H](CO)[C@@H](c3ccc(/C=C/c4ccccc4)cc3)[C@@H]2C1,0.8892 ± 0.0057,–
Cc1ccc(S(=O)(=O)N2CC[C@@H]3[C@@H](CO)Nc4ccc(-c5cccc(C(=O)N(C)C)c5)cc4[C@@H]32)cc1,0.837 ± 0.012,–
C[C@H](CO)N1C[C@H](C)[C@H](CN(C)C(=O)c2ccccc2)Oc2ncc(C#Cc3ccccc3)cc2C1=O,0.829 ± 0.086,–
OC[C@H]1[C@@H](c2ccc(-c3cccc(F)c3)cc2)[C@@H]2CN(Cc3cncnc3)CCCCN12,0.963 ± 0.1,–
CCc1nc(N2[C@@H](C#N)[C@H](c3ccccc3-c3ccccc3C)[C@@H]2CO)sc1C,0.81 ± 0.063,–
O=C(Nc1ccccc1F)N1CCCCN2[C@H](CO)[C@H](c3ccc(/C=C/c4ccccc4)cc3)[C@@H]2C1,1.01 ± 0.021,–
COCC#Cc1ccc([C@@H]2[C@H](CO)N3C(=O)CN(C(=O)CN4CCOCC4)C[C@@H]23)cc1,1.02 ± 0.05,–
COc1ccc([C@H]2C/C=C/C[C@H](C)Oc3ccccc3C(=O)N(C)[C@@H](Cc3ccccc3)C(=O)N2)c(OC)c1.COc1ccc([C@H]2C/C=C\C[C@H](C)Oc3ccccc3C(=O)N(C)[C@@H](Cc3ccccc3)C(=O)N2)c(OC)c1,0.861 ± 0.046,–
COc1ccc(NC(=O)N(C)C[C@@H]2Oc3c(NC(=O)CCCCCC(=O)Nc4ccccc4N)cccc3C(=O)N([C@H](C)CO)C[C@H]2C)cc1,0.893 ± 0.012,–
O=C(Cc1cccnc1)N1CC(=O)N2[C@H](C1)[C@@H](c1ccc(C#CC3CCCCC3)cc1)[C@@H]2CO,0.985 ± 0.11,–
C[C@@H]1CN([C@@H](C)CO)S(=O)(=O)c2ccc(C#Cc3cccc(F)c3)cc2O[C@@H]1CN(C)S(=O)(=O)c1cn(C)cn1,0.9512 ± 0.0018,–
Cc1noc(C)c1S(=O)(=O)N(C)C[C@@H]1OCCCC[C@@H](C)Oc2ccc(N(C)C)cc2C(=O)N([C@@H](C)CO)C[C@@H]1C,1.08 ± 0.068,–
C[C@H](CO)N1C[C@H](C)[C@@H](CN(C)S(=O)(=O)c2ccccc2F)Oc2ncc(/C=C/c3ccccc3)cc2C1=O,1.05 ± 0.049,–
C[C@@H]1CN([C@@H](C)CO)C(=O)c2cc(NS(=O)(=O)c3cccs3)ccc2O[C@@H](C)CCCCO[C@H]1CN(C)C(=O)c1ccncc1,1.07 ± 0.045,–
C[C@@H]1CN([C@@H](C)CO)C(=O)c2cc(NS(=O)(=O)c3cn(C)cn3)ccc2O[C@H]1CN(C)S(=O)(=O)c1ccc(F)cc1,1.06 ± 0.038,–
N#C[C@H]1[C@@H](c2ccc(C#Cc3cccc(F)c3)cc2)[C@@H](CO)N1C(=O)C1CCOCC1,1.05 ± 0.058,–
Cc1ccc(CN2CC(=O)N3[C@H](CO)[C@@H](c4ccc(-c5ccccc5F)cc4)[C@H]3C2)cc1,1.05 ± 0.062,–
Cc1ccc(S(=O)(=O)N(C)C[C@@H]2Oc3cc(C#CC4CCCC4)ccc3S(=O)(=O)N([C@@H](C)CO)C[C@@H]2C)cc1,0.837 ± 0.055,–
CC(C)C#Cc1ccc([C@@H]2[C@H]3CN(C(=O)Cc4ccccc4)CC(=O)N3[C@H]2CO)cc1,0.864 ± 0.047,–
COc1ccc2c3c([C@@H](CO)N(C[C@]33CCN(CC3)C(=O)c3ccc4OCOc4c3)C(=O)Nc3ccc(F)cc3)n(C)c2c1,0.967 ± 0.057,–
COc1ccc2c3c([C@H](CO)N(Cc4ccncc4)C[C@]33CN(C3)C(=O)C3CCCCC3)n(C)c2c1,1.03 ± 0.079,–
